According to PubChem BioAssay AID1421 (Emory University Molecular Libraries Screening Center, 2008):
The campaign covered roughly 1,300 compounds. About 140 (11%) were called active. No rule for the calls is given here. The list is a sample of the results. Results with a measured potency or affinity are listed apart.

target: Prostaglandin E2 receptor EP2 subtype (Homo sapiens) (UniProt P43116); assay: compounds shifting PGE2 potency at EP2 – cell-based, human EP2, PGE2 EC50 shift, dose response (AID 1421); conditions: EP2-expressing cells, PGE2 EC50 shift by compound; at 20 µM
Sequence (P43116 whole entry, looked up): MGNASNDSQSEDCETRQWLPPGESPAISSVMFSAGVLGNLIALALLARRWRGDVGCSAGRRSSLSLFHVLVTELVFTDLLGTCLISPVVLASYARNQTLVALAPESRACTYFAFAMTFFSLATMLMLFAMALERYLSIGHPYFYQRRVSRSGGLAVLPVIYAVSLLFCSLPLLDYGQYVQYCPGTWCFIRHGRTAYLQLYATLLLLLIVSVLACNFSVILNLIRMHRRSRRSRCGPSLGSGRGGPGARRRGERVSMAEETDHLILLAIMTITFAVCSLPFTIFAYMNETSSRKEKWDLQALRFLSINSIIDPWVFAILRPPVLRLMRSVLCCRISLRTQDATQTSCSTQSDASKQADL

PGE2 EC50 with compound, inactive:
Cc1cc(SCC(=O)NCCC2=CCCCC2)nc2ccccc12 210 pM
CCCc1cc(=O)n2[nH]c(NCc3cccs3)nc2n1 940 pM
N#CN=C1SCCS1 670 pM
C=CCSc1ncnc2sc(C)c(C)c12 850 pM
CSc1ncnc2sc(C)c(C)c12 560 pM
CC(C)c1ccc2c(c1)CCC1C(C)(C(N)=O)CCCC21C (stereo unspecified) 380 pM
Cn1c(/C=C/N(Cc2ccccc2)c2ccccc2)c([N+](=O)[O-])c(=O)n(C)c1=O 450 pM
CCN(CC)CCN1C(=O)c2cccc3cc(N)cc(c23)C1=O 760 pM
Brc1ccccc1Cn1c(-c2cscn2)nc2ccccc21 390 pM
FC(F)(F)c1nnc(-c2ccccc2)nc1Sc1ccccc1 720 pM
c1ccc(-c2n[nH]nc2-c2ccccc2)cc1 210 pM
CCN1C(=O)/C(=C2/C=CC=CN2C)SC1=S 940 pM
Nc1ccccc1CCCC(=O)O 940 pM
COc1cc2ccccc2cc1C(=O)NC(=S)Nc1cccc(C(=O)O)c1 6940 pM
O=C(Nc1ccccc1Oc1ccccc1)c1ccccc1F 170 pM
CC1CCCCN1C(=O)/C(=C\c1ccccc1)c1ccccc1 (stereo unspecified) 440 pM
Cc1sc(NC(=O)CN2CCOCC2)c(C(=O)c2ccccc2)c1C 630 pM
CCc1ccccc1NC(=S)N(Cc1ccco1)C(C)c1cccs1 (stereo unspecified) 380 pM
CCOC(=O)C1=C(N)OC(C)=C(C#N)C1c1ccco1 (stereo unspecified) 560 pM
S=c1[nH]nc(C2CCCCC2)n1Cc1ccccc1 390 pM
C=CCc1cc(C=O)cc(OC)c1OCc1ccc(Cl)cc1 920 pM
CNC(=O)NC(=O)CSc1nc(-c2cccs2)c(C#N)c(=O)[nH]1 15800 pM
CC(Cc1ccccc1)NC(=O)C1(c2ccccc2)CCOCC1 (stereo unspecified) 1120 pM
CCOC(=O)c1cnc2c(c(C)nn2C)c1Oc1ccc(Cl)cc1 520 pM
C=CCn1c(=O)c(C(=O)NCCc2ccccc2)c(O)c2ccccc21 500 pM
CC(C)Cc1nc(SCc2cccnc2)c2c(=O)n(C)c(=O)n(C)c2n1 370 pM
Cc1ccc2nc(SCC(=O)NCc3ccco3)c(C)cc2c1 500 pM
COc1cc(OC)c2c(OC)c(-c3ccc4c(c3)OCO4)c(=O)oc2c1 390 pM
CCC1C/C(=C/c2ccco2)C(=O)/C(=C/c2ccco2)C1 (stereo unspecified) 690 pM
Cc1cc(C)c(S(=O)(=O)c2ccccc2)c(OC(=O)c2c(Cl)cc(Cl)cc2Cl)n1 380 pM
c1ccc(CCc2cccnc2)nc1 800 pM
Cc1noc(C)c1CSc1ncnc2sc3c(c12)CCC(C)C3 (stereo unspecified) 400 pM
Cc1noc(C)c1CSc1ncnc2sc3c(c12)CCCCC3 420 pM
CC(=O)O[C@H]1C[C@@H](OC(C)=O)C(C)(C)C2C[C@@H](OC(C)=O)[C@]3(C)C([C@H](OC(C)=O)C[C@@]4(C)[C@H](c5ccoc5)OC(=O)[C@H]5O[C@]543)[C@]21C (stereo partly specified) 320 pM
Cc1ccc(C)n1-n1cnc2scc(-c3cccs3)c2c1=O 290 pM
COC(=O)c1sccc1NC(=O)c1cc2c(s1)CCCC2 500 pM
COc1ccc(Cc2n[nH]c(=S)n2Cc2ccccc2)cc1Cl 570 pM
CCOC(=O)c1c(NC(=O)Cc2cccs2)sc(C)c1C 530 pM
CCOC(=O)c1c(NC(=O)c2ccc(Br)o2)sc(C)c1CC 270 pM
COC(=O)c1c(NC(=O)Cc2cccs2)sc2c1CCCC2 490 pM
CCOC(=O)c1c(/N=C/C2C(=O)CCCC2=O)sc2c1CCCC2 360 pM
CCOC(=O)c1c(NC(=O)c2cccs2)sc2c1CCN(C(=O)OCC)C2 430 pM
CCOC(=O)Nc1sc2c(c1C(=O)OCC)CCC2 570 pM
CCOC(=O)c1c(NC(=O)CN2CCN(C(=O)c3ccco3)CC2)sc2c1CCCC2 590 pM
COC(=O)c1c(NC(=O)c2ccc(Br)s2)sc2c1CCC2 420 pM
Cc1cccc(/N=C/c2c(O)ccc3oc4c(c23)CCCC4)n1 1210 pM
C=CCSc1nc2ccsc2c(=O)n1-c1ccccc1 370 pM
Oc1ccc(/C=N/N2CCN(C3c4ccccc4-c4ccccc43)CC2)c(O)c1 250 pM
COc1cc(NC(=S)NC(=O)c2cc(C)cc(C)c2)ccc1NC(=O)c1cccs1 300 pM
O=S(=O)(c1cccs1)N1CN(Cc2cccs2)c2nc3ccccc3nc21 450 pM
CCOC(=O)c1c(NC(=O)CN(CC)CC)sc2c1CCN(C(=O)OCC)C2 290 pM
CCOC(=O)c1c(N)nn(C(=O)C(C)(C)C)c1-c1ccccc1 110 pM
Cc1cc(NC(=O)c2cc(-c3ccncc3)nc3c(C)cccc23)no1 920 pM
CCOC(=O)c1c(NC(=O)COC(=O)Cn2c(C)nc3ccccc32)sc2c1CCCC2 550 pM
CCOC(=O)c1c(NC(=O)Cn2nnc3ccccc32)sc2c1CCC(C)C2 (stereo unspecified) 530 pM
COC(=O)c1c(NC(=S)NN2CCOCC2)sc2c1CCCC2 390 pM
CCOC(=O)c1c(NC(=O)c2ccc(N3C(=O)[C@@H]4[C@H](C3=O)[C@H]3C=C[C@@H]4C3)cc2)sc2c1CC(C)CC2 (stereo partly specified) 470 pM
CCOC(=O)c1c(NC(=O)c2ccn(CC)n2)sc2c1CCCC2 330 pM
CC(=O)Nc1sc2c(c1C(c1cccs1)N1CCOCC1)CCCC2 (stereo unspecified) 330 pM
COC(=O)c1c(NC(=O)c2ccccc2N(C)S(=O)(=O)c2ccccc2)sc2c1CCCC2 380 pM
CCOc1ccccc1COC(=O)c1cccc(-n2cnnn2)c1 540 pM
C/C(Cl)=C/Cn1c(SC(C)C)nc2c1c(=O)[nH]c(=O)n2C 830 pM
NS(=O)(=O)c1ccc(NCc2cnc3ccccc3n2)cc1 1130 pM
Cc1ccccc1/C=C/c1nc2ccccc2c(=O)n1CCc1ccccc1 190 pM
COc1cc(C2Oc3cc(C4Oc5cc(O)cc(O)c5C(=O)C4O)ccc3OC2CO)ccc1O (stereo unspecified) 1940 pM
CCCCC(=O)Nc1sc2c(c1C(=O)OCC)CCC(C=O)=C2Cl 1750 pM
CCOC(=O)c1c(-c2cccs2)csc1NC(=O)CN1CCOCC1 2480 pM
CCCC/C(=N\NC(=O)c1ccc(Br)o1)c1ccccc1 600 pM
COc1cc2cc(Br)cc(Br)c2nc1C 1200 pM
CCC1CCc2c(sc3ncnc(N4CCOCC4)c23)C1 (stereo unspecified) 420 pM
Cc1sc(NC(=O)c2cccs2)c(C(=O)OC(C)C)c1C 270 pM
CCOC(=O)c1c(NC(=O)c2cccs2)sc2c1CCCC2 750 pM
N#CCSc1nc2ccccc2c(=O)n1C1CCCCC1 680 pM
O=C(OCc1ccc(Cl)cc1)c1ccccc1C(=O)c1ccccc1 410 pM
O=C(c1ccccc1)N1N=C(c2ccccc2)CC1c1ccccc1O (stereo unspecified) 270 pM
O=C(Nc1nc(-c2cccs2)c(-c2ccccc2)s1)c1ccco1 720 pM
COc1ccc(-c2nc(NC(C)=O)sc2-c2ccc(OC)cc2)cc1 570 pM
CCCCCOC(=O)c1[nH]c2c(c1C)C(=O)C(C(=O)OC)C(C)C2 (stereo unspecified) 880 pM
Nc1cccc(OCc2nc(N)nc(N)c2-c2ccc(Cl)cc2)c1 920 pM
CCc1c(-c2n[nH]c(=S)n2Cc2ccccc2)csc1C 320 pM
C=CCOc1nc(-c2ccncc2)nc2ccccc12 270 pM
CCOC(=O)CN(C(=O)CSc1nnc(Cc2ccccc2)n1-c1ccc(C)cc1)c1ccccc1 470 pM
Cc1ccc(C)c(CN2C(=O)C(C)Oc3ccc(C)cc32)c1 (stereo unspecified) 300 pM
Oc1ccccc1-c1nc(N2CCCC2)c2ccccc2n1 300 pM
CCOc1nc(-c2ccccc2O)nc2ccccc12 320 pM
CCCC(=O)Nc1ccccc1Sc1ncnc2scc(-c3ccccc3)c12 740 pM
CCCCC(CC)CN1CN(CC(CC)CCCC)CC(C)(N)C1 (stereo unspecified) 750 pM
OCCCNc1nc(-c2ccc(Br)cc2)nnc1-c1ccc(Cl)cc1 1430 pM
COc1ccc(-n2c(COc3cccc4ccccc34)nnc2SCC#N)cc1 490 pM
NCCc1c(-c2ccccc2)n(-c2ccccc2)c2ccccc12 410 pM
FC(F)(F)c1cccc(/C=N/NC(=S)NC2CCCCC2)c1 4200 pM
O=C(CC(Sc1ccccc1)c1cccs1)c1ccco1 (stereo unspecified) 410 pM
CCn1c2ccccc2c2cc([N+](=O)[O-])ccc21 380 pM
CCn1c2ccccc2c2nc3ccccc3nc21 630 pM
CC(C)n1c2ccccc2c2nc3ccccc3nc21 410 pM
CCCSc1nc(N2CCOCC2)c2c(c1C#N)CCCC2 340 pM
